Screens from PubChem BioAssay.
This is a sample that favours compounds with a hit; in the whole collection about 19% have one here.
Giardia kill: Small Molecules that selectively kill Giardia lamblia: qHTS; Giardia lamblia trophozoite viability; activity change, % at 7.66 µM, hits read low; 0.15% of 340,000 active; AID 540267, 2011; in the data active means activity change below about -80%; inconclusive means between about -30% and that limit;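 further: parasites exposed to compound for two days anaerobically before the ATP read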
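Viability, read as ATP luminescence: trophozoites at 100 cells/well, compound added, 48 hrs anaerobic at 37 deg C, then 15-30 min room-temperature development before reading.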
TDP1 cell noCPT: qHTS for Inhibitors of human tyrosyl-DNA phosphodiesterase 1 (TDP1): qHTS in cells in absence of CPT. 15% of 420,000 active. AID 686978, 2013. Potency, µM (doses to about 46.2 µM), without a hit: at the top dose activity change, negative = growth inhibition, actives largely listed as inhibitors. DT40 Tdp1-/- hTDP1 cells, no CPT, ATP luminescence, 48 h; further: potency means the concentration at half of the fitted maximal effect; nearly all actives have a fitted effect of over 55% in size
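Chicken DT40 Tdp1-/- cells stably complemented with human TDP1 were seeded at 400 cells/well with DMSO in place of 20 nM camptothecin. After compound pinning, cells grew at least 48 hr at 37 °C; viability read by CellTiter-Glo luminescence.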
IL-1B inflam inh: qHTS for Inhibitors of Inflammasome Signaling: IL-1-beta AlphaLISA Primary Screen. THP-1 LPS/ATP IL-1B secretion, AlphaLISA, 16 h; hits give low values. activity change, % at 57.5 µM. 4.7% of 360,000 active; in the data active means activity change below about -50%; inconclusive means mostly about -30% to -49%
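THP-1 cells pretreated 1 hr with compounds (up to 57.5 uM final), then stimulated with LPS (250 ng/mL final) plus ATP (1.25 mM final); secreted IL-1B measured by AlphaLISA after 16 hr, decreased signal indicating inhibition.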
DT40 TDP1 CPT: qHTS for Inhibitors of human tyrosyl-DNA phosphodiesterase 1 (TDP1): qHTS in cells in presence of CPT. chicken DT40 Tdp1-/-;hTDP1 cells + 20 nM CPT, ATP luminescence, 48 h. Potency, µM (doses to about 46.2 µM), inactives show top-dose activity change, negative = growth inhibition, usual class: inhibitors. 12% of 420,000 active; further: potency means the concentration at half of the fitted maximal effect; nearly all actives have a fitted effect of over 55% in size
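Cell growth measured by CellTiter-Glo luminescence after a minimum 48 h, 37 C compound exposure with 20 nM CPT in Tdp1-knockout DT40 cells stably expressing hTDP1, seeded 400/well; qHTS titration format.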
ELG1 repair inh: qHTS screen for small molecules that inhibit ELG1-dependent DNA repair in human embryonic kidney (HEK293T) cells expressing luciferase-tagged ELG1; HEK293T ELG1-luciferase reporter, luminescence, 16 h; DNA damage induced by 5-fluorouridine; Potency, µM (top dose mostly 46.1 µM), without a hit: at the top dose activity change, negative = inhibition, actives largely listed as inhibitors; 2.3% of 330,000 active; further: potency means the concentration at half of the fitted maximal effect; nearly all actives have a fitted effect of over 55% in size
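In this reporter screen, reduction of luminescence relative to DMSO vehicle indicated activity. Compounds and 5-fluorouridine were added together to 2,000 cells per well, incubated for 16 hr at 37 °C, then developed with ONE-Glo.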
TDP1 block: qHTS Assay for Inhibitors of Tyrosyl-DNA Phosphodiesterase (TDP1). Tyrosyl-DNA phosphodiesterase 1 (Homo sapiens), Q9NUW8. recombinant TDP1, AlphaScreen DNA substrate cleavage. Potency, µM (doses to about 130 µM), for inactives: top-dose activity change, negative = inhibition, hits mostly inhibitors. 0.28% of 350,000 active; further: potency means the concentration at half of the fitted maximal effect; nearly all actives have a fitted effect of over 40% in size
Target sequence (Q9NUW8 whole entry, looked up): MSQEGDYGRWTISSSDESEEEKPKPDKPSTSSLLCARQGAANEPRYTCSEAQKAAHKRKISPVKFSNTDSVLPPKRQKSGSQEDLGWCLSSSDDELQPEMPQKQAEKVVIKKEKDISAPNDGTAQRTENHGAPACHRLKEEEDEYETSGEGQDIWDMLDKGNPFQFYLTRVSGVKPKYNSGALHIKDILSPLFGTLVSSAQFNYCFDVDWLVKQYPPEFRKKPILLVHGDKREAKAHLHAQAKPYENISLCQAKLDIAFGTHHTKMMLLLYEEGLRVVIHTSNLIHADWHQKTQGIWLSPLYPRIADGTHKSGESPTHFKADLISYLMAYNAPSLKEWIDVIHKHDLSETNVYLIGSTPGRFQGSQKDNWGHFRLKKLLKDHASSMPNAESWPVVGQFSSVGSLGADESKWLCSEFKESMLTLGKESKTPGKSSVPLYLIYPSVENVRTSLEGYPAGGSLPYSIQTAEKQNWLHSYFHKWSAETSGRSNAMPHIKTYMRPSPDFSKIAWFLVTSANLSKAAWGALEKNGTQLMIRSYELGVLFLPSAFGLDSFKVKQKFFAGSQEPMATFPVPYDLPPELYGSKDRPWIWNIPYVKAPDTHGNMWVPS
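Signal: AlphaScreen proximity between streptavidin donor and anti-FITC acceptor beads on intact substrate. Reaction: Tdp1 1 nM, substrate 15 nM final, 5 min RT after 15 min compound preincubation.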
An asterisk follows results filed as active; ? = inconclusive; / = no result shown; [ ] = another dose, or the depositor's remark. Unless noted, the call rests on the fitted dose curve; in most records, active means well fitted curve in the direction sought with a large enough effect; inconclusive means small, poorly fitted or top-dose-only effect, or another doubt; inactive means no such curve, though single readings can be large; an effect the other way counts as inactive or inconclusive. On the % scale 0 is the no-effect control and ±100 the full control effect.

SMILES | Giardia kill | TDP1 cell noCPT | IL-1B inflam inh | DT40 TDP1 CPT | ELG1 repair inh | TDP1 block
CCC(C)(C)n1nnnc1CN1CCN(c2nc3cc(OC)ccc3cc2C#N)CC1 | -0.3 | 23.1µM* | -55.5* | ? | ? | -4.2%
CCOC(=O)Cn1c(=O)oc2cc(S(=O)(=O)Nc3ccccc3F)ccc21 | / | -23.1% | / | -15.9% | / | 4.6%
Cc1cccc(CNc2nc(-c3cccc(NS(C)(=O)=O)c3)nc3ccccc23)c1 | / | ? | / | ? | / | 16.0%[56.1 µM]
CCCCC/C=C\C/C=C\C/C=C\C=C\C1CCCC(=O)O1 (stereo unspecified) | / | / | / | / | / | 6.9%
CCN(CC)S(=O)(=O)c1ccc(C)c(NC(=O)CNCCN(C(C)C)C(C)C)c1 | -2.9 | ? | 8.3 | -18.9% | -2.5% | -3.6%
CCC(=O)Nc1cccc(NC(=S)NC(=O)c2ccccc2Cl)c1 | -0.7 | ? | ? | -1.7% | ? | 2.0%
CCOC(=O)c1[nH]c2c(c1Cc1ccccc1)C(=O)CC(c1ccc(Cl)cc1)C2 (stereo unspecified) | / | 23.1µM* | / | 16.4µM* | / | 0.0%[12.3 µM]
Cc1ccccc1OCC(=O)Nc1ccc(-c2nc3cc(Cl)cc(Cl)c3o2)cc1 | / | -12.8% | / | -9.3% | / | 1.3%[12.3 µM]
CC(C)(C)NC(=O)CN(CCN1CCOCC1)C(=O)CNS(=O)(=O)c1ccccc1 | -13.7 | -0.4% | 3.2 | 9.9% | 1.1% | 0.4%
O=C(c1cccc([N+](=O)[O-])c1)N1CCN(Cc2ccc3c(c2)OCO3)CC1 | -20.3 | -0.9% | 3.5 | 3.0% | ? | 6.2%
CCOC(=O)c1c(NC(=O)CSc2nnnn2-c2ccc(OC)cc2)sc(C)c1C | 7.6 | 4.11µM* | -59.5* | 6.51µM* | ? | /
CCc1cccc2c(N=O)c(O)[nH]c12 | 6.0 | -17.4% | -64.2* | -1.9% | 12.9% | 1.1%
Nc1ccc(S(=O)(=O)N2CCN(S(=O)(=O)c3ccc4c(c3)OCCO4)CC2)cc1 | / | / | / | / | / | -0.4%
CC(C)C[C@@H](CC(=O)N[C@H](CC(=O)N[C@@H]1CCCC[C@H]1C(=O)N[C@H](CC(=O)N[C@@H](CCC(=O)O)CC(=O)O)CC(C)C)C(C)C)NC(=O)[C@@H]1CNCC[C@H]1N | / | / | / | / | / | 6.9%
C/C(=N\NC(=S)NC1CCCCC1)c1c(F)cccc1F | 3.6 | ? | 15.7 | ? | ? | 9.2%
COc1cccc(NC(=O)CSC2=Nc3ccccc3N=C(c3ccc(F)cc3)C2)c1 | / | ? | / | 18.4µM* | / | 6.5%
Cc1cccc(-n2c(-c3ccco3)nc3c(cnn3-c3ccccc3C)c2=O)c1 | / | ? | / | 20.6µM* | / | 4.7%
Cc1ccc(C)n1-c1ccc(N2CCOCC2)c(Br)c1 | -2.6 | 14.6µM* | ? | 18.4µM* | ? | 5.3%
CC1(C)Cc2c(ccc3ccccc23)C(=O)N1 | 8.2 | 20.6µM* | ? | ? | ? | 4.1%
COc1ccc([C@H]2/C=C\CN(C(=O)C3CCCC3)[C@@H](C)C(=O)N2Cc2ccc(F)cc2)cc1 | -7.7 | 7.31µM* | 21.5 | 13µM* | / | /
CCOc1ccc(N(CC)S(=O)(=O)N2CCCC(C(=O)Nc3cc(Cl)ccc3OC)C2)cc1 (stereo unspecified) | / | 18.4µM* | / | ? | / | -2.6%
COc1cccc(-c2cnc3c(NC=O)cc(-c4ccccc4)cn23)c1 | / | 5.17µM* | 88.6 | 5.17µM* | / | /
Cc1ccc(C(=O)NC(=S)Nc2ccc(N3CCOCC3)cc2)cc1C | 5.3 | 14.6µM* | 0.0 | ? | 10.3µM* | 10.3%
CC(Nc1nc(-c2ccc3c(c2)NC(=O)CO3)cs1)c1ccccc1 (stereo unspecified) | 5.1 | 25.9µM* | ? | 18.4µM* | ? | 5.1%
CCOC(=O)C1=C(CS(=O)(=O)c2ccc(OC)c(Cl)c2)NC(=O)NC1c1cccc(OC)c1 (stereo unspecified) | / | ? | / | ? | / | 6.4%
SMILES | Giardia kill | TDP1 cell noCPT | IL-1B inflam inh | DT40 TDP1 CPT | ELG1 repair inh | TDP1 block
CC(C)NC(=O)c1cc(C2CCCCN2S(=O)(=O)c2ccc(F)cc2F)on1 (stereo unspecified) | / | ? | 23.4 | -10.4% | / | /
O=C(CSc1nccn1Cc1ccccc1)NCc1ccccc1 | -2.4 | 0.6% | -3.9 | -0.6% | ? | 5.1%
CC(C)(C)OC(=O)CNC(=O)c1[nH]cnc1C(=O)NCCCCCNC(=O)OC(C)(C)C | 12.4 | 14.6µM* | 1.0 | 23.1µM* | ? | /
COC(=O)Cc1c(C)c2ccc(OCC(=O)N(C)C)cc2oc1=O | -9.0 | 3.0% | -1.8 | -4.3% | ? | 0.0%
COc1ccccc1NS(=O)(=O)c1ccc(O)c(NC(=S)NCC2CCCO2)c1 (stereo unspecified) | 3.6 | -19.0% | 55.0 | ? | -11.6% | -5.7%
COC(=O)c1cn([C@@H]2C[C@@H](C(=O)Nc3cccc(SC)c3)N(C3CCCCCC3)C2)nn1 | / | -19.5% | / | 4.4%[9.04 µM] | / | /
COc1ccc(OC)c(NS(=O)(=O)c2ccc(NC(C)=O)cc2)c1 | 4.9 | ? | 31.3 | -24.8% | -24.2% | 4.6%
COC(=O)c1ccc(NC(=O)CC2C(=O)N(c3cccc(OC)c3)C(=O)N2Cc2cccs2)cc1 (stereo unspecified) | / | ? | / | ? | / | -5.6%
COc1ccc(Nc2cc(Cl)nc(N)n2)cc1OC | -4.7 | -17.7% | 25.2 | 1.6% | -0.6% | 0.0%
Cc1cc(NC(=O)c2cc(-c3cccnc3)nc3c(C)c(C)ccc23)no1 | 1.0 | 16.4µM* | -17.7 | ? | 23.1µM* | -13.0%
O=C(c1ccc(F)cc1)n1c(NCc2ccccc2)n[nH]c1=S | 0.5 | 0.6% | -25.3 | 11.9% | 12.4% | 5.9%
Nc1c(NCCC2=CCCCC2)c(=O)[nH]c(=O)n1Cc1ccccc1 | -12.8 | 6.51µM* | -12.1 | 25.9µM* | -4.4% | 2.0%
CC(=O)Nc1ccc(SCCN2CC[C@@H](C(C)(C)C)CCC2=O)cc1 | 16.9 | 12.6µM* | -18.1 | ? | -29.0% | 0.8%
